{"source": "PubChem BioAssay (NCATS)", "note": "Inconclusive results are not listed. Entries that show only a call come without a potency. Calls of active or inactive are those of the source. Calls follow the shape of the dose curve; as a rule, active = well fitted cell-killing curve with a large enough effect; inconclusive = small, poorly fitted or top-dose-only effect; inactive = no such curve, though single readings can be large or run the other way. Potency is read from the fitted curve at half-maximal effect."}
{"test": "qHTS of pediatric cancer cell lines to identify multiple opportunities for drug repurposing: Primary screen for A673 cells (AID 1347092); also: nearly all actives have a fitted effect of over 45% in size", "details": "A673 Ewing sarcoma viability, CellTiter-Glo ATP luminescence, 48 h; series mostly up to 46 µM", "description": "Drug repurposing or repositioning has been offered as a strategy for drug development in oncology programs. This approach has special potential for childhood cancers and other rare or orphan diseases, where the expected return on new drug development has been a disincentive to pharmaceuticals. […] In this project we exploit the poly-pharmacology of drugs to discover new indications via phenotypic screening of a panel of 19 well-characterized cell lines derived from solid tumors seen in children and adolescents. The goal is to identify approved drugs with previously unrecognized anticancer properties that has the potential to reveal new mechanisms and biological processes involved in carcinogenesis or drug resistance. We employed a titration-based paradigm (quantitative high-throughput screening or qHTS), where all compounds were tested at multiple concentrations for their effect on cell viability. Concentration-response curves (CRCs) were derived directly from the primary screen, and both potency and efficacy values were used to identify compounds with robust bioactivity profiles. We screened the NIH Chemical Genomics Center (NCGC) Pharmaceutical Collection (NPC) and Mechanism Interrogation Plate (MIPE) small molecule collections of approved and investigational compounds against these cell lines; and measured metabolically active cells after 48 hours of compound treatment as a proxy for cell viability. […] Assay Submitter: Nathalia J. Martinez, National Center for Advancing Translational Sciences, National Institutes of Health, Rockville, MD, USA; email: natalia.martinez@nih.gov. Shen, M et al. Quantitative high-throughput phenotypic screening of pediatric cancer cell lines identifies multiple opportunities for drug repurposing. Oncotarget 2017 Dec 19;9(4):4758-4772. PMID 29435139.\nThe cells were obtained from University of North Carolina (UNC), Pediatric Preclinical Testing Program (PPT), and Coriell Institute (CI). qHTS cell viability assay: Cells were assayed in growth media at a density of 500-1,000 cells/well. Five microliters of cells were dispensed into 1,536-well, white, solid-bottom, TC-treated plates (Greiner Bio One) using a multidrop dispenser and incubated at 37 degrees C, 5% CO2, under a humidified atmosphere for 5 hours. Twenty-three nanoliters of compounds and controls (neutral control DMSO or positive control bortezomib at final concentration of 2.3 uM) were subsequently transferred by Kalypsys pintool. For primary screens, the MIPE collection was tested at 11-point dilutions (final concentrations range from 0.78 nM to 46 µM) and the NPC collection at 8-point dilutions (final concentrations range from 0.59 nM to 46 µM). Compounds tested in follow-up screens were assayed at 11-point dilutions. Cells were incubated for 48 hours, followed by addition of 3 uL of CellTiter-Glo (Promega). After a 15min incubation at room temperature, samples were analyzed for luminescence intensity using a ViewLux High-throughput CCD imager equipped with clear filters."}
{"smiles": "CCNc1nc(Cl)nc(NCC)n1", "Potency": "inactive"}
{"smiles": "NC(=O)OCCCc1ccccc1", "Potency": "inactive"}
{"smiles": "NCc1cccnc1", "Potency": "inactive"}
{"smiles": "CC#C[C@]1(O)CC[C@H]2[C@@H]3C[C@H](C)C4=CC(=O)CC[C@]4(C)[C@H]3CC[C@@]21C", "Potency": "inactive"}
{"smiles": "COCC(=O)N(c1c(C)cccc1C)C(C)C(=O)OC", "note": "(stereo not given)", "Potency": "inactive"}
{"smiles": "C=CC[C@]1(O)CC[C@H]2[C@@H]3CCC4=CC(=O)CCC4=C3C=C[C@@]21C", "Potency": "inactive"}
{"smiles": "c1ccc2nc(N3CCNCC3)ccc2c1", "Potency": "inactive"}
{"smiles": "Oc1c(Br)cc(Br)cc1Br", "Potency": "inactive"}
{"smiles": "CN(C)C(=O)Oc1cc(OC(=O)N(C)C)cc(C(O)CNC(C)(C)C)c1", "note": "(stereo not given)", "Potency": "inactive"}
{"smiles": "O=C1NCN(c2ccccc2)C12CCN(CCCOc1ccc(F)cc1)CC2", "Potency": "inactive"}
{"smiles": "C[C@H]1CNCCc2ccc(Cl)cc21", "Potency": "inactive"}
{"smiles": "CNC(=O)NC(O)C(Cl)(Cl)Cl", "note": "(stereo not given)", "Potency": "inactive"}
{"smiles": "CCCC[N+]1(C)[C@@H]2CC(OC(=O)[C@H](CO)c3ccccc3)C[C@H]1[C@@H]1O[C@@H]12", "note": "(stereo not given in full)", "Potency": "inactive"}
{"smiles": "CCCCC1C(=O)NC(=O)N(C2CCCCC2)C1=O", "note": "(stereo not given)", "Potency": "inactive"}
{"smiles": "Nc1ccc(N)cc1", "Potency": "21.1 µM (active)"}
{"smiles": "O=c1n(Cl)c(=O)n(Cl)c(=O)n1Cl", "Potency": "inactive"}
{"smiles": "O=C(CCl)c1ccc(Cl)cc1Cl", "Potency": "26.6 µM (active)"}
{"smiles": "CC(CC(C(N)=O)(c1ccccc1)c1ccccc1)N(C)C", "note": "(stereo not given)", "Potency": "inactive"}
{"smiles": "CCOC(C(=O)OCCN(C)C)(c1ccccc1)c1ccccc1", "Potency": "inactive"}
{"smiles": "COc1cc(C[C@@H](C)N)c(OC)cc1Br", "Potency": "inactive"}
{"smiles": "CCN1CCCC1CNC(=O)C(O)(c1ccccc1)c1ccccc1", "note": "(stereo not given)", "Potency": "inactive"}
{"smiles": "NC(=O)CN1CCCC1=O", "Potency": "inactive"}
{"smiles": "Cc1cccc(Cc2cnc[nH]2)c1C", "Potency": "inactive"}
{"smiles": "C[C@@H]1CN(C2CCC(C#N)(c3ccc(F)cc3)CC2)CC[C@]1(C(=O)O)c1ccccc1", "note": "(stereo not given in full)", "Potency": "inactive"}
{"smiles": "CC(C)NCC(O)c1ccc(N)c(C#N)c1", "note": "(stereo not given)", "Potency": "inactive"}
{"smiles": "COc1ccc2[nH]cc(CCN(C(C)C)C(C)C)c2c1", "Potency": "inactive"}
{"smiles": "ClC1=C(Cl)C2(Cl)C(CBr)CC1(Cl)C2(Cl)Cl", "note": "(stereo not given)", "Potency": "inactive"}
{"smiles": "CCOP(=S)(OCC)O/N=C(\\C#N)c1ccccc1", "Potency": "inactive"}
{"smiles": "COc1cc(C[C@@H](C)N)c(OC)cc1C", "Potency": "inactive"}
{"smiles": "O=C1CN2CCOC2(c2ccccc2Cl)c2cc(Cl)ccc2N1", "note": "(stereo not given)", "Potency": "inactive"}
{"smiles": "Cc1ccc([N+](=O)[O-])[c]2c1[O][Hg]2", "Potency": "0.0531 µM (active)"}
{"smiles": "CNC(C)Cc1ccccc1OC", "note": "(stereo not given)", "Potency": "inactive"}
{"smiles": "C[C@]12CC[C@H]3[C@@H](CCC4=CC(=O)CC[C@@H]43)[C@@H]1CC[C@@H]2O", "Potency": "inactive"}
{"smiles": "COc1cc(N)c(Cl)cc1C(=O)NC1CN2CCC1CC2", "note": "(stereo not given)", "Potency": "inactive"}
{"smiles": "CCOC(=O)NC(C)(C)Cc1ccc(Cl)cc1", "Potency": "inactive"}
{"smiles": "CC(C(O)c1ccccc1)N(C)C/C=C/c1ccccc1", "note": "(stereo not given)", "Potency": "inactive"}
{"smiles": "CCN(CC)CCOC(=O)C(C)(c1ccccc1)c1ccccc1", "Potency": "inactive"}
{"smiles": "CCN(CC)C(C)C(=O)c1ccccc1", "note": "(stereo not given)", "Potency": "inactive"}
{"smiles": "CC1N=C(N)OC1c1ccccc1", "note": "(stereo not given)", "Potency": "inactive"}
{"smiles": "COP(=O)(OC)OC=C(Cl)Cl", "Potency": "inactive"}
